Test results reported in PubChem BioAssay.
Values joined by “and” are separate entries in the source; they are usually repeats but may differ in a detail not shown here. Identical values can stand only once. A number with no mark means an inactive call. A call without a number means that no potency is given here. For some of these results: Potency and affinity values are given separately. Active and inactive are the calls of the source. Unless noted, how the calls were made is not given here.

What was measured:
[1] = antimalarial activity against Dd2 strain (AID 2302;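 active means growth inhibition above 50% at the single 2 µM test dose, taken to imply half-maximal potency below 2 µM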); conditions: P. falciparum Dd2 in RBCs, LDH growth readout, 72 h; at 2 µM; hits give high values
[2] = HepG2 cytotoxicity, primary screen, cytotoxicity control for P. falciparum antimalarial project, cell-based, ATP luminescence (AID 2303;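 active means inhibition above 50%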); conditions: HepG2 viability, 24-48 h, at 10 µM, hits give high values
[3] = target: L-lactate dehydrogenase (Plasmodium falciparum (isolate CDC / Honduras)) (UniProt Q27743); assay: PfLDH activity inhibition – cell lysate, 3D7 strain, counter-screen for P. falciparum growth inhibition project (AID 2304); conditions: P. falciparum 3D7 crude extract, LDH APAD/NBT absorbance; at 2 µM; hits give high values
L-lactate dehydrogenase (Plasmodium falciparum (isolate CDC / Honduras)), sequence (Q27743 whole entry, looked up): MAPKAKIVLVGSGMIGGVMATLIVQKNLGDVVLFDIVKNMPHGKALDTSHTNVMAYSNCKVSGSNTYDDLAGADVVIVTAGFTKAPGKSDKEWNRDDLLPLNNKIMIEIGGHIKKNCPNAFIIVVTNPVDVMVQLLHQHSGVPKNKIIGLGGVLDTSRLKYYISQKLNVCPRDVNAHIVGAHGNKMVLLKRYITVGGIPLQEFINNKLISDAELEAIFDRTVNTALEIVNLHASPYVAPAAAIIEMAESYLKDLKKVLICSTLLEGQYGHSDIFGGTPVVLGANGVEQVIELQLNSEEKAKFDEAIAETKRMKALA

[4] = inhibition of 3D7 malaria parasite growth – strain 3D7 (AID 2306); conditions: P. falciparum 3D7 erythrocytic growth, LDH absorbance, 72 h; at 2 µM; hits give high values
[5] = target: Calcium-dependent protein kinase 1 (Plasmodium falciparum (isolate 3D7)) (UniProt P62344); assay: PfCDPK1 kinase inhibitors, biochemical, TCAMS library (AID 1159585; cut-off not given, nearly all actives have IC50 up to about 0.98 µM;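 further: inhibitors leave more ATP so luminescence rises with inhibition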); conditions: recombinant PfCDPK1, Kinase-Glo ATP depletion luminescence
Calcium-dependent protein kinase 1 (Plasmodium falciparum (isolate 3D7)), sequence (P62344 whole entry, looked up): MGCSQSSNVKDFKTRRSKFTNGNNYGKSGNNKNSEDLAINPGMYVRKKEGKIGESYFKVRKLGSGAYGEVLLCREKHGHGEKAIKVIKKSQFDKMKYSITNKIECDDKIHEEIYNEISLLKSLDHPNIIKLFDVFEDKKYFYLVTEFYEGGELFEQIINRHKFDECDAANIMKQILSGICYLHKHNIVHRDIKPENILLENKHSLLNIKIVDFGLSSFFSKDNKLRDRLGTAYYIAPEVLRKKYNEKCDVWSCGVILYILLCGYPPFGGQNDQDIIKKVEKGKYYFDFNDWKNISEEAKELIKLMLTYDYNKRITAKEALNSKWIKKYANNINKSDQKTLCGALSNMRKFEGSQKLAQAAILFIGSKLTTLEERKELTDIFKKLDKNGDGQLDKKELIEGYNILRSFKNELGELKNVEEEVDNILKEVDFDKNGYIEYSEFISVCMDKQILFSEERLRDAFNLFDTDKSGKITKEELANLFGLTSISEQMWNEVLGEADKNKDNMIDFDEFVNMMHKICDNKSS

[6] = target: Plasmodium falciparum protein kinase 6 (PK6, PF3D7_1337100) (UniProt Q8IDW1); assay: PfPK6 kinase inhibitors, biochemical, TCAMS library (AID 1159586); conditions: recombinant PfPK6, Kinase-Glo ATP depletion luminescence
Plasmodium falciparum protein kinase 6 (PK6, PF3D7_1337100), sequence (Q8IDW1 1-305): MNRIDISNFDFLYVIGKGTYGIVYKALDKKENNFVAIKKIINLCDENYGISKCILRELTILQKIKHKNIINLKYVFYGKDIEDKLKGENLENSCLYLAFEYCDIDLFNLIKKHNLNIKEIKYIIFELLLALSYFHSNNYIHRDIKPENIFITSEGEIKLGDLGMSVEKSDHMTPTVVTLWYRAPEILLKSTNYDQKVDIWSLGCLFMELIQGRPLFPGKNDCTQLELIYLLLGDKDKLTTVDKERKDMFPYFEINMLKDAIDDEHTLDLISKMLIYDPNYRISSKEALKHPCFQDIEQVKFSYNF

[7] = target: Protein kinase 7 (PK7), Plasmodium falciparum 3D7 (PF3D7_0213400) (UniProt Q7YTF7); assay: inhibition of Plasmodium PK7 catalytic activity – biochemical, TCAMS antimalarial set, Kinase-Glo luminescence (AID 1159587); conditions: recombinant PfPK7, Kinase-Glo ATP depletion luminescence
Protein kinase 7 (PK7), Plasmodium falciparum 3D7 (PF3D7_0213400), sequence (Q7YTF7 1-343): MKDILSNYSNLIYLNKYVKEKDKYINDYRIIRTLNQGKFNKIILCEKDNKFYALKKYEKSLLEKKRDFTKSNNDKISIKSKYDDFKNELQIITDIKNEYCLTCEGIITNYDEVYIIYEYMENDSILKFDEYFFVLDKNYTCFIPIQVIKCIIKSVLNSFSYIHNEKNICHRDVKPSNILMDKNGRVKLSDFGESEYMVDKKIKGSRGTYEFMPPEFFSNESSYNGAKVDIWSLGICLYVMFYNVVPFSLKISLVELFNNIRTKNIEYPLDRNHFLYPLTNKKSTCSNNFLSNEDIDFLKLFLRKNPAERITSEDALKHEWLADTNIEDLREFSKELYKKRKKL

[8] = target: Calcium-dependent protein kinase 4 (Plasmodium falciparum (isolate 3D7)) (UniProt Q8IBS5); assay: PfCDPK4 kinase inhibitors, biochemical, TCAMS library (AID 1159588; cut-off not given, nearly all actives have IC50 up to about 0.91 µM); conditions: recombinant PfCDPK4, Kinase-Glo ATP depletion luminescence
Calcium-dependent protein kinase 4 (Plasmodium falciparum (isolate 3D7)), sequence (Q8IBS5 whole entry, looked up): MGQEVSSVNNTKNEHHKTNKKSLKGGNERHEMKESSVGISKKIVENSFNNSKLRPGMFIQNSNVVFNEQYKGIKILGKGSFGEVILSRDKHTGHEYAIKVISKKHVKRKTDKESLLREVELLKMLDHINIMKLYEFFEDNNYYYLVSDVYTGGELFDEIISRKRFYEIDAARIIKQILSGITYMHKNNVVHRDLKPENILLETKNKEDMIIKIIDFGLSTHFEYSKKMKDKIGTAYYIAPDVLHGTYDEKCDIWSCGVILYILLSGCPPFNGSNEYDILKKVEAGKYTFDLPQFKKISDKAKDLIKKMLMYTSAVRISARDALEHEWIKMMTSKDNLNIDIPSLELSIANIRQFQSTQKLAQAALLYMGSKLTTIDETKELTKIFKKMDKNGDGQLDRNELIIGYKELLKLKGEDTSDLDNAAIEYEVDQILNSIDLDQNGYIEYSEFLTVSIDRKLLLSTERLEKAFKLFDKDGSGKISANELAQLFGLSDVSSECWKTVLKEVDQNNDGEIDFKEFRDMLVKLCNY

SMILES | growth inhibition [1] | inhibition [2] | inhibition [3] | growth inhibition [4] | outcome [5] | outcome [6] | outcome [7] | outcome [8]
Cc1cc(NN=Cc2ccc(Cl)cc2)c2ccccc2n1 | 87% (active) | 5% | -3% | 100% (active) | inactive | inactive | inactive | inactive
CNCCNCc1cccc(-c2ccc(-c3nc4ccc(C(F)(F)F)cc4[nH]3)cc2)c1 | 92% (active) | 21% | -5% | 100% (active) | inactive | inactive | inactive | inactive
O=C(Nc1ccc(CN2CCN(S(=O)(=O)c3ccc(Cl)s3)CC2)cc1)c1cccs1 | 87% (active) | 14% | 2% | 92% (active) | inactive | inactive | inactive | inactive
COc1ccccc1C1CCN(C2CCC(NC(=O)/C=C/c3cc(F)cc(F)c3)CC2)CC1 (stereo not given) | 15% | 45% | 0% | 91% (active) | inactive | inactive | inactive | inactive
NC(=O)COc1cccc2c1CCN(CCN1CCC(NC(=O)c3ccc(-c4ccc(Cl)cc4)cc3)CC1)C2 | 6% | 44% | -1% | 92% (active) | inactive | inactive | inactive | inactive
O=C(NC1CC1)c1ccc(Cn2c(SCc3cccc(Cl)c3)nc3ccccc3c2=O)cc1 | 70% (active) | 2% | 1% | 90% (active) | inactive | inactive | inactive | inactive
CC1(C)N=C(N)N=C(N)N1c1ccc2ccccc2c1 | -1% | 48% | -2% | 95% (active) | inactive | inactive | inactive | inactive
O=C(C=Cc1cn(-c2ccccc2)nc1-c1cccs1)N1CCN(c2ccncc2)CC1 | 61% (active) | 31% | 1% | 100% (active) | inactive | inactive | inactive | inactive
O=C(Nc1ccc(-c2cccc(-c3nc4ccc(C(F)(F)F)cc4[nH]3)c2)cc1)c1cccnc1 | 24% | 74% (active) | -5% | 100% (active) | inactive | inactive | inactive | inactive
Cc1cccc2[nH]c(-c3ccc(-c4ccc(CN5CCCCC5CO)cc4)cc3)nc12 (stereo not given) | 76% (active) | 32% | 1% | 100% (active) | inactive | inactive | inactive | inactive
CN(C)CCCN(C)C(=O)c1cc2cc(-c3ccccc3)ccc2n1S(=O)(=O)c1ccccc1 | 66% (active) | 29% | -1% | 98% (active) | inactive | inactive | inactive | inactive
O=c1cc(N2CCCNCC2)c(Cl)nn1Cc1ccc(NS(=O)(=O)c2ccc(Oc3ccccc3)cc2)cc1 | -4% | 0% | -2% | 98% (active) | inactive | inactive | inactive | inactive
Oc1ccc(Cl)cc1CN1CCCC(COC(c2ccc(F)cc2)c2ccc(F)cc2)C1 (stereo not given) | 100% (active) | 20% | 3% | 98% (active) | inactive | inactive | inactive | inactive
CC1(CCc2ccccc2)N=C(N)N=C(N)C1c1ccc(Cl)c(Cl)c1 (stereo not given) | 39% | 19% | -8% | 98% (active) | inactive | inactive | inactive | inactive
C[C@H](Cc1ccc(C[C@@H](C)NCC(O)c2cc(Cl)c(N)c(Cl)c2)cc1)NCC(O)c1cc(Cl)c(N)c(Cl)c1 (stereo not given in full) | 50% (active) | 26% | -3% | 98% (active) | inactive | inactive | inactive | inactive
CC1(C)N=C(N)N=C(N)N1OCCCCOc1ccccc1 | 95% (active) | 60% (active) | -1% | 95% (active) | inactive | inactive | inactive | inactive
Fc1ccc2ncc(Cl)c(CCN3CCC(NCc4cc5c(cn4)OCCO5)CC3)c2c1 | 20% | 24% | -4% | 93% (active) | inactive | inactive | inactive | inactive
O=C(/C=C/c1ccc(Cl)c(Cl)c1)NCCCCCN1CCC(NC(=O)Nc2cccc(C(F)(F)F)c2)CC1 | 11% | 61% (active) | 4% | 102% (active) | inactive | inactive | inactive | inactive

SMILES | growth inhibition [1] | inhibition [2] | inhibition [3] | growth inhibition [4] | outcome [5] | outcome [6] | outcome [7] | outcome [8]
O=C(/C=C/c1ccc(Cl)c(Cl)c1)NCCCCCN1CC[C@H](NC(=O)c2ccc3c(c2)OCO3)C1 | 3% | 32% | 0% | 94% (active) | inactive | inactive | inactive | inactive
CS(=O)(=O)c1ccc2nc(NC(=O)c3csnn3)sc2c1 | 95% (active) | 3% | 0% | 90% (active) | inactive | inactive | inactive | inactive
COc1ccc(Cn2c(SCc3ccc(C)cc3)nc3cc(OC)c(OC)cc3c2=N)cc1Cl | 7% | 50% (active) | 5% | 92% (active) | inactive | inactive | inactive | inactive
CC(CCc1ccccc1)NCC(O)c1ccc2c(c1)S(=O)(=O)c1ccccc1N2 (stereo not given) | 4% | 17% | 0% | 95% (active) | inactive | inactive | inactive | inactive
CCCCSc1c(CNCCCCCCNCc2ccc3ccccc3c2SCCCC)ccc2ccccc12 | 62% (active) | 99% (active) | -9% | 93% (active) | inactive | inactive | inactive | inactive
COc1ccc(CCn2c(=N)c(C(=O)NCc3cccnc3)cc3c(=O)n4cccc(C)c4nc32)cc1 | 12% | 5% | 0% | 92% (active) | inactive | inactive | inactive | inactive
COc1ccc2nccc([C@@H](O)CN3CCC(NCc4ccc5c(c4)nnn5C(C)C)CC3)c2c1 | 40% | 15% | 0% | 100% (active) | inactive | inactive | inactive | inactive
COc1ccc(-c2ccc(S(=O)(=O)Nc3cc4c(cc3OC(C)C)CCN(C)CC4)cc2)cc1 | 2% | 16% | -4% | 98% (active) | inactive | inactive | inactive | inactive
O=C(/C=C/c1ccc(Cl)c(Cl)c1)NCCCCCN1CCCN(C(=O)Nc2cccc(F)c2)CC1 | 4% | 20% | -3% | 97% (active) | inactive | inactive | inactive | inactive
CC(=O)N1N=C(c2ccc(Cl)cc2)Sc2c1nc(C1CCCCC1)n2C(C)=O | 67% (active) | 1% | -1% | 103% (active) | inactive | inactive | inactive | inactive
CC(CN(C)C)C(=O)Nc1ccc(-c2cccc(-c3nc4ccccc4[nH]3)c2)cc1 (stereo not given) | 57% (active) | 68% (active) | 4% | 99% (active) | inactive | inactive | inactive | inactive
COc1ccc2ncc(F)c(CCN3CC[C@H](NCc4cc5c(s4)CCCN5)[C@H](O)C3)c2n1 | 16% | 2% | 0% | 96% (active) | inactive | inactive | inactive | inactive
O=C(NC1CC1)c1cnc(N2CCCC(c3ccccc3)C2)c(Cl)c1 (stereo not given) | 94% (active) | 6% | -3% | 95% (active) | inactive | inactive | inactive | inactive
Cc1ccc2c(NN=Cc3cccc(F)c3)cc(C)nc2c1 | 66% (active) | 34% | -2% | 96% (active) | inactive | inactive | inactive | inactive
O=C(Nc1cccc(-c2cccc(-c3nc4ccccc4[nH]3)c2)c1)N[C@@H]1C[C@H]1c1ccccc1 | 22% and 27% | 40% and 8% | 2% and 1% | 87% (active) and 90% (active) | inactive | inactive | inactive | inactive
CN1CCN(c2cccc(-c3nnc(-c4cccc(OCC(=O)NCc5ccc(C(F)(F)F)cc5)c4)o3)c2)CC1 | 86% (active) | 10% | -4% | 98% (active) | inactive | inactive | inactive | inactive
Cc1ccc(NCc2cccc(F)c2)cc1S(=O)(=O)N[C@@H]1CCN(C#N)C1 | 83% (active) | 13% | -2% | 89% (active) | inactive | inactive | inactive | inactive
